Experimental data taken from the supplement of paper PMC11732987, “Enantioselective OTUD7B fragment discovery through chemoproteomics screening and high-throughput optimisation” (Communications Chemistry, 2025).

Columns and labels:
Test in all cases: log2 ratio of Biotin-Ahx-Ub-VS probe labelling (fragment/DMSO); higher = less target engagement (more negative = stronger competition), active = hit call of the paper (q ≤ 0.05, log2 ratio ≤ -1)
Settings in all cases: compound concentration: 200 uM; treatment time: 3 h
USP42 = target: T1, USP42 (UniProt Q9H9J4)
T1 sequence (whole entry): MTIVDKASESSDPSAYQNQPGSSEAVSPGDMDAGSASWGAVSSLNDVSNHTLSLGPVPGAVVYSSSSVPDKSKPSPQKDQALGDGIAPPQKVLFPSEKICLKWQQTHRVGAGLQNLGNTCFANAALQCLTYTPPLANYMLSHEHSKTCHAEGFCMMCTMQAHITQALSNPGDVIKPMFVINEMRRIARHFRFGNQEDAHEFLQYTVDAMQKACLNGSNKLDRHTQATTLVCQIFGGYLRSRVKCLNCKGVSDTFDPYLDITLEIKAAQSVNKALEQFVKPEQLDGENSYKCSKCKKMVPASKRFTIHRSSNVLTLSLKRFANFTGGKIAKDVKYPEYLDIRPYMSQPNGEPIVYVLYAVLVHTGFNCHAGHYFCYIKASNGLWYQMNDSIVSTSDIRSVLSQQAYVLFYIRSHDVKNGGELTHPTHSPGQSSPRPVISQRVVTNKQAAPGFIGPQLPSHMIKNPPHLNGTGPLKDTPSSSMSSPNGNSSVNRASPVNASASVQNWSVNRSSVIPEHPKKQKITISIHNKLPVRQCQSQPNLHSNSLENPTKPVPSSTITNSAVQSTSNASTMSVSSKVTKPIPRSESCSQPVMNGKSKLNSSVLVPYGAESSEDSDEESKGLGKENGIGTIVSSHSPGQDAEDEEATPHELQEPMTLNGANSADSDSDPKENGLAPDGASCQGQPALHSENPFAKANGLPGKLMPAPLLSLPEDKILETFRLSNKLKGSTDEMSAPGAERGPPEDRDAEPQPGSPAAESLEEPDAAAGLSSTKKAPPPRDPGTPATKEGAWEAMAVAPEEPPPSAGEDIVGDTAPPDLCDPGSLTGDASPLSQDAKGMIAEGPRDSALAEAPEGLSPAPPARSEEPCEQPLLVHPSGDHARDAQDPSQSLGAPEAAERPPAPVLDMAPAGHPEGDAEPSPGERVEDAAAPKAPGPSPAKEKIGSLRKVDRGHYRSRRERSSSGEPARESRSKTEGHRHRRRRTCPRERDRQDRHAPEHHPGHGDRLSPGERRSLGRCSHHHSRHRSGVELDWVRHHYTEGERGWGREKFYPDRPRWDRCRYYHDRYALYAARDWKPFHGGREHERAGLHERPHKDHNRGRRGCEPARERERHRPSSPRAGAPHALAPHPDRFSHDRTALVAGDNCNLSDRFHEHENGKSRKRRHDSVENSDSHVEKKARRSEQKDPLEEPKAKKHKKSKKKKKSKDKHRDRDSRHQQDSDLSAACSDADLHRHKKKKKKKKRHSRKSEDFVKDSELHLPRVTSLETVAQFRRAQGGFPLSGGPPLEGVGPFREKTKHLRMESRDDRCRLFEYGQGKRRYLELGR
How it was run: (§1)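 Labelled DUBs from HEK293T lysate were NeutrAvidin-enriched, digested with LysC and trypsin, and run by diaPASEF LC-MS/MS. Before that, each 495 µg sample in Tris/CHAPS/IGEPAL buffer with protease inhibitors was treated in triplicate with fragment at 200 µM or vehicle for 3 h, then with Biotin-Ahx-Ub-VS at 0.5 µM final for 1 h. Values are average log2 ratios of fragment over vehicle by unpaired t-test, based on global-median-normalised Spectronaut label-free quantities from proteins with ≥2 unique peptides.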

USP46 = USP46 (UniProt P62068)
How it was run: as §1

USP47 = target: T2, USP47 (UniProt Q96K76)
T2 sequence (whole entry): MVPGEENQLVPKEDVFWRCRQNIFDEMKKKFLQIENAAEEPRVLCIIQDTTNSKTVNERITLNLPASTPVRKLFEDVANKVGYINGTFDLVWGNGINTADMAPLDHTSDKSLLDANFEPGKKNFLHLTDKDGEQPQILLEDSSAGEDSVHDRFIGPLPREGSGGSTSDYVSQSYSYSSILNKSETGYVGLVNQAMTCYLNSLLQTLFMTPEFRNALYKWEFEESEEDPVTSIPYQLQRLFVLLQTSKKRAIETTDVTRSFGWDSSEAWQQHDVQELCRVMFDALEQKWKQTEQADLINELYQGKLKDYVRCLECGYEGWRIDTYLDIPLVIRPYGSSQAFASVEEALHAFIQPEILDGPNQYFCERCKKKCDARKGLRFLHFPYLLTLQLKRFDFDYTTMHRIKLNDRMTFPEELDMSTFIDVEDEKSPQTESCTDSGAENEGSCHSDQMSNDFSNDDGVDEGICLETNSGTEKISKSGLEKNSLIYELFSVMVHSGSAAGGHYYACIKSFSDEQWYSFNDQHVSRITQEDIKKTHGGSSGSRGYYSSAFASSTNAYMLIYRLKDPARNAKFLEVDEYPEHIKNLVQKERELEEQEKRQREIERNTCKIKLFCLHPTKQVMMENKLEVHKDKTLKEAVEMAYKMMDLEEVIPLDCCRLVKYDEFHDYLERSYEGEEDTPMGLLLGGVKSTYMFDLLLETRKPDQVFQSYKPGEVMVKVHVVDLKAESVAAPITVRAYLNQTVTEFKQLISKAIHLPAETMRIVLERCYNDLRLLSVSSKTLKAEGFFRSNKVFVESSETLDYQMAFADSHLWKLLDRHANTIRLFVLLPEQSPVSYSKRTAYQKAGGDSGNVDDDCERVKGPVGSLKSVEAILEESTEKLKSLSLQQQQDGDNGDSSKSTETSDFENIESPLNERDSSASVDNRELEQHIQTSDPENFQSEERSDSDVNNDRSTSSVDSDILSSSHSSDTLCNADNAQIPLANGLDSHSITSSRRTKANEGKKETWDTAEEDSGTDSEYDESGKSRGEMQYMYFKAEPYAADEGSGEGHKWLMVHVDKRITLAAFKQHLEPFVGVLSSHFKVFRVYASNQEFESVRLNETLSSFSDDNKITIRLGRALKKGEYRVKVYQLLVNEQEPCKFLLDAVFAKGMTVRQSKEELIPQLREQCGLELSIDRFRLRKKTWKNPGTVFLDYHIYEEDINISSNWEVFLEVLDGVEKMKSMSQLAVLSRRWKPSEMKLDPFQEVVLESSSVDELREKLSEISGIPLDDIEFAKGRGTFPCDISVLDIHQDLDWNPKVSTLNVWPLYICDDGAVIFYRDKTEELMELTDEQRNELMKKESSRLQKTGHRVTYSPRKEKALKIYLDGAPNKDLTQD
How it was run: as §1

USP48 = target: T3, USP48 (UniProt Q86UV5)
T3 sequence (whole entry): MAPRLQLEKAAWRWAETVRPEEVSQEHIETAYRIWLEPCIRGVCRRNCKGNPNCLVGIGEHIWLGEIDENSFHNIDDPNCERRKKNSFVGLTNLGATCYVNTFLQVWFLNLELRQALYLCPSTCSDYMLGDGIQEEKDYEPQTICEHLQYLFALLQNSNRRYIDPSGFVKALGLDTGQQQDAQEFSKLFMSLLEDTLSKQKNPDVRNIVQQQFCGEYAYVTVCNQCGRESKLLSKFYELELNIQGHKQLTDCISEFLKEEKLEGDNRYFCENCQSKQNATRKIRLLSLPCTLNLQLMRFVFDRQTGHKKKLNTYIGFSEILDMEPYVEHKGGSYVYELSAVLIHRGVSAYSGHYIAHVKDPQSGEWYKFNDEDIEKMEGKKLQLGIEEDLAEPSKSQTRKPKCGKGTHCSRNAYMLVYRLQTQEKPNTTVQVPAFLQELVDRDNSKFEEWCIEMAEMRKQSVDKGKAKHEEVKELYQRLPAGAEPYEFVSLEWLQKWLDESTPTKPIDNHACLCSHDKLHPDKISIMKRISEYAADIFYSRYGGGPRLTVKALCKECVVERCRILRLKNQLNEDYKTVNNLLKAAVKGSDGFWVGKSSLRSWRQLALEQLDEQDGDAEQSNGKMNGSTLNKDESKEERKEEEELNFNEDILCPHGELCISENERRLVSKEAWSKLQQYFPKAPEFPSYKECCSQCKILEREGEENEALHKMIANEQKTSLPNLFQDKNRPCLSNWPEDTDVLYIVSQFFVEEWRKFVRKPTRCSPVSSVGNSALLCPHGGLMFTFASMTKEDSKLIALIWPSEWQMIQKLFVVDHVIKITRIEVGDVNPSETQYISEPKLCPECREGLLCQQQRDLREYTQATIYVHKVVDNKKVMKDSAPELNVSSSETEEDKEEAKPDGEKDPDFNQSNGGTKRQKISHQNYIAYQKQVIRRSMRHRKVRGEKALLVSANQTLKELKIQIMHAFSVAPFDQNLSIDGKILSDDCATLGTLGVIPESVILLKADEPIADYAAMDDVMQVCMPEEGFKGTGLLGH
How it was run: as §1

USP5 = target: T4, USP5 (UniProt P45974)
T4 sequence (whole entry): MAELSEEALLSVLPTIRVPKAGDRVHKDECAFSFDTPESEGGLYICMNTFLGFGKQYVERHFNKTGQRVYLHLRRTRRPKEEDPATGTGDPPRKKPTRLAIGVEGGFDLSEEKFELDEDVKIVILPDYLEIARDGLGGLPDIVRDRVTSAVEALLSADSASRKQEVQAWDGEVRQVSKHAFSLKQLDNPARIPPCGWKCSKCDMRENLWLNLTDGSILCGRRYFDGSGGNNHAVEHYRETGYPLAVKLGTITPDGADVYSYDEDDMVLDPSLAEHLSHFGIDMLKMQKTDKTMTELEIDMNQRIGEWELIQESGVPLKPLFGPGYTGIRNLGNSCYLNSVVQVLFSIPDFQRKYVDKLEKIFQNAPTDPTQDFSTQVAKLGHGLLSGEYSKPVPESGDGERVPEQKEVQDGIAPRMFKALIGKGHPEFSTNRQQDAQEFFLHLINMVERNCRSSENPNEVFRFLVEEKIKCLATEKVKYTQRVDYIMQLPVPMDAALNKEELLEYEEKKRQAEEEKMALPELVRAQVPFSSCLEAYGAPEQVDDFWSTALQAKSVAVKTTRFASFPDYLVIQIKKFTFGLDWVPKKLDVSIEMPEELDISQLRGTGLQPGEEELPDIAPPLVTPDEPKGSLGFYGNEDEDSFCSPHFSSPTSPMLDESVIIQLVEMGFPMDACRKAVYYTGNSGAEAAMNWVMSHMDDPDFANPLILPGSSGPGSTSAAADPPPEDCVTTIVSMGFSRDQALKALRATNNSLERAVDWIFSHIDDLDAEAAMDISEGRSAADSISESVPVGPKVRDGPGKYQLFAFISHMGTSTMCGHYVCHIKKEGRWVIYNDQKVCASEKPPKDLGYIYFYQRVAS
How it was run: as §1

USP54 = USP54 (UniProt Q70EL1)
How it was run: as §1

USP7 = USP7 (UniProt Q93009)
How it was run: as §1

USP8 = target: T5, USP8 (UniProt P40818)
T5 sequence (whole entry): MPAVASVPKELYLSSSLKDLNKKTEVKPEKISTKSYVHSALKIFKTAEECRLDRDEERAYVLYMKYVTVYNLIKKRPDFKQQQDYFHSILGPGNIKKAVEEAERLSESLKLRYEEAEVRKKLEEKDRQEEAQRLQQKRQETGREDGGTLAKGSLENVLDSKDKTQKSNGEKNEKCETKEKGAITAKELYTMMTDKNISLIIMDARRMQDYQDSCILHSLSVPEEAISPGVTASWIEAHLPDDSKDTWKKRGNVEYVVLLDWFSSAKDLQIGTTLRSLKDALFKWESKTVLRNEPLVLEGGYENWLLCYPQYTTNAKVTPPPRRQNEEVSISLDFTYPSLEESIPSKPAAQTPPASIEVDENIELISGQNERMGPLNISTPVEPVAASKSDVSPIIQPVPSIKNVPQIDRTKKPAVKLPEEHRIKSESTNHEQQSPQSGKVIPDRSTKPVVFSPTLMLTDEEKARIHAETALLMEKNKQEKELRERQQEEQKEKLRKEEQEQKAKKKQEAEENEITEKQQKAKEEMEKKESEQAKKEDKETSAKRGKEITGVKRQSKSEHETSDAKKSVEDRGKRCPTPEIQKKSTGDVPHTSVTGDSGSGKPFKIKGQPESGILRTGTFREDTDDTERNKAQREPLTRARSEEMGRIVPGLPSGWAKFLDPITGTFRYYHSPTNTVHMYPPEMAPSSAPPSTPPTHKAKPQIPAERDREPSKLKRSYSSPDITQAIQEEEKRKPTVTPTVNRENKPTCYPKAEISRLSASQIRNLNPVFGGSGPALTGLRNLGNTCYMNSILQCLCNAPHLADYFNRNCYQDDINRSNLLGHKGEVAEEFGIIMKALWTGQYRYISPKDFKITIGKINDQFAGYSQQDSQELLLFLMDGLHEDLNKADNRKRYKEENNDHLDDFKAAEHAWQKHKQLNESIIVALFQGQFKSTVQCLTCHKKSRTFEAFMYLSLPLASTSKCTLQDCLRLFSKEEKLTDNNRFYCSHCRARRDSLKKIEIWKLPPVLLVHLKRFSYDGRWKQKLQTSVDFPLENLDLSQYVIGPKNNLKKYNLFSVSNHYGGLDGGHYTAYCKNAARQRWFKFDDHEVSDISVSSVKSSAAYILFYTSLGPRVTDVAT
How it was run: as §1

USP9X = USP9X (UniProt Q93008)
How it was run: as §1

UniProt O00487 = target: UniProt O00487
How it was run: as §1

Measured: log2 ratio of Biotin-Ahx-Ub-VS probe labelling

Chain of USP54 (Q70EL1 whole entry): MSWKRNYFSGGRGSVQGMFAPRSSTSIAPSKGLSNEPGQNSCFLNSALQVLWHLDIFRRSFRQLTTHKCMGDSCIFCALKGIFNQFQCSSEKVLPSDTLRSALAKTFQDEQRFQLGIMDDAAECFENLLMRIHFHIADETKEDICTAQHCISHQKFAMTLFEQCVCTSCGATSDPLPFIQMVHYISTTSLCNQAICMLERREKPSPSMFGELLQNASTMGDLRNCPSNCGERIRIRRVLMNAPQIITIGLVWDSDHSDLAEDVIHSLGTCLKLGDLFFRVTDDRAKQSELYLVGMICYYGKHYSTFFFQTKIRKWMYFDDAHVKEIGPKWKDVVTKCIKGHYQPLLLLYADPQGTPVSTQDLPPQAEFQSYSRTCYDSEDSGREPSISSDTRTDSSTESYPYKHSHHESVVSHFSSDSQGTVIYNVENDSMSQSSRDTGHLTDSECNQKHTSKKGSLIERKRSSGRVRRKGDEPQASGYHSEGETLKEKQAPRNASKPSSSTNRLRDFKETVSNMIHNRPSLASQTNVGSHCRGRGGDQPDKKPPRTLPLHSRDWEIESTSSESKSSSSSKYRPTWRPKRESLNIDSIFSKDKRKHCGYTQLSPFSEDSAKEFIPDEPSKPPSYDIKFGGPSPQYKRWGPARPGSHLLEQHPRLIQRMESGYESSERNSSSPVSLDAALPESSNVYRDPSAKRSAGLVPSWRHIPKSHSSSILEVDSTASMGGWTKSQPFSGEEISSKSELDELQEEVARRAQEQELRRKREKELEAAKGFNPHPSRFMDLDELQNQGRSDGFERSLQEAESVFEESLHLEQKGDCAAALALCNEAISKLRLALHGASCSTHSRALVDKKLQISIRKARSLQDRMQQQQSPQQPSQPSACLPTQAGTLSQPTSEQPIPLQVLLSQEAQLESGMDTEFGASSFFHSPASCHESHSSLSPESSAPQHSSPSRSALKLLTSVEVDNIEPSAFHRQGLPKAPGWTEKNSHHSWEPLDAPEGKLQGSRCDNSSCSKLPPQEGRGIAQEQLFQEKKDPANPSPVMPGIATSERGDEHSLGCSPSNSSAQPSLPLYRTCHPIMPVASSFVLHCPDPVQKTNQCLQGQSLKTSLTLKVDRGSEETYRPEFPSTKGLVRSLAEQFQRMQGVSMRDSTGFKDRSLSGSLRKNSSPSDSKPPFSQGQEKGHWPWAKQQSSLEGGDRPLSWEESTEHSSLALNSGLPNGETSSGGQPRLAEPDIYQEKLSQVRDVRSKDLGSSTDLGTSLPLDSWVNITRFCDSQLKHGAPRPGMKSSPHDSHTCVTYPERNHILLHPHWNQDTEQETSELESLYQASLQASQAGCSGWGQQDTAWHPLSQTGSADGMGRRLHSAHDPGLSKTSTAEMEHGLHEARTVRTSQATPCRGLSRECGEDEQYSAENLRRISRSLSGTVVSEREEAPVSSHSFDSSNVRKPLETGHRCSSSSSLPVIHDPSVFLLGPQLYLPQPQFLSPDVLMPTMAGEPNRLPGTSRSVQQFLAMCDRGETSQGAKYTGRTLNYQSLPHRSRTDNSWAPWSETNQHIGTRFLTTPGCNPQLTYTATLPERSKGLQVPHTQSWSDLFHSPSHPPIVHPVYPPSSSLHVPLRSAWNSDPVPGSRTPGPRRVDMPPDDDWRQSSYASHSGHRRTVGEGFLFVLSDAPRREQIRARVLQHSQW
Chain of USP9X (Q93008 whole entry): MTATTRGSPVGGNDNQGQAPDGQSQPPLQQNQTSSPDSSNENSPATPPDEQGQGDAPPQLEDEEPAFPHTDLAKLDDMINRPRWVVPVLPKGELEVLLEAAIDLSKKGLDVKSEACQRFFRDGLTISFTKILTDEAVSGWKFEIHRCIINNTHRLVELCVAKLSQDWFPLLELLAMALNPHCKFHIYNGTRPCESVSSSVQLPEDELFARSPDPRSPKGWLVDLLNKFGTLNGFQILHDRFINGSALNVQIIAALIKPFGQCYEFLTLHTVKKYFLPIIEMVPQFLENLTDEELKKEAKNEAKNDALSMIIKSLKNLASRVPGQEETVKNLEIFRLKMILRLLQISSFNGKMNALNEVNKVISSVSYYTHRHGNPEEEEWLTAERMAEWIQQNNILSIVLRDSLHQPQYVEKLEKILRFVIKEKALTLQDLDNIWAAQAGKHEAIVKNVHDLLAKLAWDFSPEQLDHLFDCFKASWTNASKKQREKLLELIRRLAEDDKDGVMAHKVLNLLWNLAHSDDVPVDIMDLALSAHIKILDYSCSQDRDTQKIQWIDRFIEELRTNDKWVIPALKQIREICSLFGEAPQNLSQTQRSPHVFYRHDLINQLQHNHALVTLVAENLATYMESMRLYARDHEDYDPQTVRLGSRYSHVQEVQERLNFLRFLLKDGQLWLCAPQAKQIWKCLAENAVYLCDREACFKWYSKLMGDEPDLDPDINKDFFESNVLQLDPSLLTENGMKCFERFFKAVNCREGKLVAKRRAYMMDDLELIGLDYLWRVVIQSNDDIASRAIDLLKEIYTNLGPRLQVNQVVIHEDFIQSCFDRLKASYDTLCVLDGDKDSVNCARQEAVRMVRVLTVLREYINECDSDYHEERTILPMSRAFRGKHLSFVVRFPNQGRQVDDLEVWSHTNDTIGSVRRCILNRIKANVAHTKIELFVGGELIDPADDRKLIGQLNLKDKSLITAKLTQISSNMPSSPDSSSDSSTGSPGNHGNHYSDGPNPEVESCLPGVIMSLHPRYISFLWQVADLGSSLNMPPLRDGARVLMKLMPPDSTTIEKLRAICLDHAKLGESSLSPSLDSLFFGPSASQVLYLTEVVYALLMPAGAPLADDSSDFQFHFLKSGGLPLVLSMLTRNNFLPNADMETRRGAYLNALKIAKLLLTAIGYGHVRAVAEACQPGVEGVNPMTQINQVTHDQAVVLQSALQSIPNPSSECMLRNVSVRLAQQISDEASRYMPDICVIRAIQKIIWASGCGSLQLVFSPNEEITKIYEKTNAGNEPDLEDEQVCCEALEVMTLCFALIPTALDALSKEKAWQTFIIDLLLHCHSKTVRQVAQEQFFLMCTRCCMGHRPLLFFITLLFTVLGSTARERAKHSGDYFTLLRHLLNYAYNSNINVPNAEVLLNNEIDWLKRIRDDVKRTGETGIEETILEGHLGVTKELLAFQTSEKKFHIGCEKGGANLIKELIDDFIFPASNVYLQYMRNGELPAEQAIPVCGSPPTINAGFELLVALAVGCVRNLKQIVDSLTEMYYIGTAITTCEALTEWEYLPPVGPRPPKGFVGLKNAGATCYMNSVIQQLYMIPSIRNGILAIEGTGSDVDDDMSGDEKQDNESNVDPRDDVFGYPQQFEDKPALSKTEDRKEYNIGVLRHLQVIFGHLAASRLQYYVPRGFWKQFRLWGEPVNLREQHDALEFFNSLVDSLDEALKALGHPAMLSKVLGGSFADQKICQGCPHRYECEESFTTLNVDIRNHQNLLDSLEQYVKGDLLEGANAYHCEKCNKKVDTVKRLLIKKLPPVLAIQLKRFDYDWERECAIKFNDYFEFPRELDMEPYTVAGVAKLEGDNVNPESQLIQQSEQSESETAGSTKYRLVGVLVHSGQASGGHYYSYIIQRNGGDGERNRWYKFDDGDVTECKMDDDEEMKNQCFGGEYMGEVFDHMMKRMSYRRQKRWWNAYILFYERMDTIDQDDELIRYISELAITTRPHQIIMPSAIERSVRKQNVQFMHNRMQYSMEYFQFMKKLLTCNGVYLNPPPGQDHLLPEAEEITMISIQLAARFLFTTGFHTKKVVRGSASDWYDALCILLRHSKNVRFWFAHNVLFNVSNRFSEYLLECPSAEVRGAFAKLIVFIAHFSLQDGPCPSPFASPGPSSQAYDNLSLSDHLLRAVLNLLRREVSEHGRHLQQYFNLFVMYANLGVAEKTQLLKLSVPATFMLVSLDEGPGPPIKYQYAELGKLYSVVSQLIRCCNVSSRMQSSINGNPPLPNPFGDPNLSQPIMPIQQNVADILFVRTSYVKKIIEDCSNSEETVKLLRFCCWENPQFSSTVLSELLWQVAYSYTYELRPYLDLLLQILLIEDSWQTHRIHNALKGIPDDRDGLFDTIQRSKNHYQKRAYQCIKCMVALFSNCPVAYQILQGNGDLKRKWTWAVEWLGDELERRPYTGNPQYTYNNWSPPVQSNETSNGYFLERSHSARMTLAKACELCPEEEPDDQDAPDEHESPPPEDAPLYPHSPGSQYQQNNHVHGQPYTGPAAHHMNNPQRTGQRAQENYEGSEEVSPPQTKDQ
Chain of USP46 (P62068 whole entry): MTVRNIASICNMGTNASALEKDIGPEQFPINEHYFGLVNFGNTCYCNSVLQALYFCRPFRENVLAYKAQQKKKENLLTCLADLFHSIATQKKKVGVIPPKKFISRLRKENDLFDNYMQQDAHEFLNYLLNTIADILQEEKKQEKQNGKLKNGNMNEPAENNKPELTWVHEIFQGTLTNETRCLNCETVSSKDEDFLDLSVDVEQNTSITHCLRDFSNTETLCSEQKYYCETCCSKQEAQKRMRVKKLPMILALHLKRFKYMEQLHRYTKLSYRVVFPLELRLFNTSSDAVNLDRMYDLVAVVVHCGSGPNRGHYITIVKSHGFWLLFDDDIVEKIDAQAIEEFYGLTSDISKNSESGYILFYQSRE
Chain of UniProt O00487 (O00487 whole entry): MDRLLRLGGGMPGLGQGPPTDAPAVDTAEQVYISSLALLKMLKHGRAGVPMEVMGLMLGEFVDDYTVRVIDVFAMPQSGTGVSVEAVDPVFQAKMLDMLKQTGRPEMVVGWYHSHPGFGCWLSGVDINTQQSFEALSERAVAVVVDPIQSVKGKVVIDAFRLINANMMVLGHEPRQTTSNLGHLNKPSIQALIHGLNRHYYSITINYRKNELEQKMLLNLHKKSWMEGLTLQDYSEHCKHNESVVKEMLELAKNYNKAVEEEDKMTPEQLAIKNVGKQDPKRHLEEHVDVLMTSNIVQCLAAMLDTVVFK

O=C(CCl)NCc1cccc(F)c1
inactive: USP42 -0.105 | USP46 0.151 | USP47 -0.193 | USP48 -0.0573 | USP5 0.1 | USP54 0.396 | USP7 -0.069 | USP8 -0.0486 | USP9X 0.0745 | UniProt O00487 -0.0795
